Compound activity deposited in PubChem by National Center for Advancing Translational Sciences (NCATS).
The sample as a whole holds a higher share of hits than the screen did.
AmpC detergent: blocks E. coli AmpC beta-lactamase in detergent assay | P00811 | AmpC hydrolysis of nitrocefin, absorbance 480 nm, 0.01% Triton | Potency, µM (highest dose often 114 µM), actives largely listed as inhibitors | hit rate 0.041% among 370,000; note: nearly all actives have a fitted effect of over 25% in size
Target sequence (P00811 whole entry, looked up): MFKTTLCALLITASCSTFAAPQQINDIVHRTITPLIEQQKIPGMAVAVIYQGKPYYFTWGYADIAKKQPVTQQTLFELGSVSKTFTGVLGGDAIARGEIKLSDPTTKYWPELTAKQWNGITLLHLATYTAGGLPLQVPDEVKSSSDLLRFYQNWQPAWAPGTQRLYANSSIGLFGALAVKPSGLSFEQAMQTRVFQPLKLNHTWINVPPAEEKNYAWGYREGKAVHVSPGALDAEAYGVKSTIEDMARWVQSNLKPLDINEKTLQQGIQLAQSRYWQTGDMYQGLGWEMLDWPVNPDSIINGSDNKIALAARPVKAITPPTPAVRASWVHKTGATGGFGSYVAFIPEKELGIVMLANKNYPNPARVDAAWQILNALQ
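20 mM phosphate pH 7.0 + 0.01% (detergent screen) or 0.0001% Triton X-100; 5.3 nM AmpC reagent; cpd preinc 15 min RT; nitrocefin (800 uM stock) to start; A480 q20 s × 4 min; Activity was normalised to no-enzyme and no-compound control wells.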
Shiga toxin inh: blocks Shiga toxin action in Vero cells; Vero cells, Shiga toxin protein synthesis inhibition reporter; inhibition, % at 38.7 µM; hit rate 9.2% among 290,000; AID 2315; in the data active = inhibition mostly above about 28%, no sharp cut-off; inactive = mostly below about 43%
Cycloheximide cs: affects cycloheximide protein synthesis inhibition readout, counter-screen. cell reporter, cycloheximide protein synthesis inhibition counterscreen. max response, %. hit rate 12% among 300,000; in the data active = max response mostly above about 13%, no sharp cut-off; inactive = mostly below about 14%; note: read at 38.3 µM for the half of the compounds with a filed dose
AmpC no deterg: AmpC beta-lactamase inhibition without detergent; AmpC nitrocefin hydrolysis, absorbance 480 nm, 0.0001% Triton; Potency, µM (titrated, usually from 57.1 µM), usual class: inhibitors; P00811; hit rate 0.52% among 330,000; note: nearly all actives have a fitted effect of over 20% in size
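20 mM phosphate pH 7.0 + 0.01% (detergent screen) or 0.0001% Triton X-100; 5.3 nM AmpC reagent; cpd preinc 15 min RT; nitrocefin (800 uM stock) to start; A480 q20 s × 4 min; Activity was normalised to no-enzyme and no-compound control wells.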
NS1 inh: blocks influenza NS1 protein function. Potency, µM (titrated, usually from 46.1 µM). hit rate 0.4% among 270,000; calls by dose curve; note: actives are rising curves; nearly all actives have a fitted effect of over 50% in size
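Recovery from NS1-induced slow growth read by OD600 in budding yeast switched to galactose assay medium (pH 6.0, -URA) at 1:100 dilution. Compound 23 nl per well; the matching strain lacking NS1 serves as control.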
NS1 inh valid: influenza NS1 function inhibition validation | shares compounds with NS1 inh | influenza NS1 function cell assay, 15-point titration | activity change, negative = inhibition, % at 32.9 µM | 1,400 tested, under 10 active | AID 492980; calls by dose curve
PR8 titer: reduces influenza A/PR/8/34 replication in MDCK cells; hit rate 30% among 95; shares compounds with NS1 inh; AID 504647; MDCK infected influenza A/PR/8/34, virus titer TCID50; hits give low values; virus titer (log TCID50), log10 TCID50 at 5 µM; call rule not given here
A number is an active result; 0 = inactive; ? = inconclusive; - = no result shown; + = active, no number. Unless noted, calls come from the whole dose curve; as a rule, active = well fitted curve in the direction sought with a large enough effect; inconclusive = small, poorly fitted or top-dose-only effect, or another doubt; inactive = no such curve, though single readings can be large; an effect the other way counts as inactive or inconclusive.

SMILES	AmpC detergent	Shiga toxin inh	Cycloheximide cs	AmpC no deterg	NS1 inh	NS1 inh valid	others
CCn1c(N2CCN(CC(=O)c3c(C)n(C)c4ccc(OC)cc34)CC2)nc2c1c(=O)[nH]c(=O)n2C	0	0	0	0	11µM	0
CCOC(=O)C1=C(c2ccccc2)N=c2s/c(=C\c3cc(OC)c(OC)c(OC)c3)c(=O)n2C1c1cccs1 (stereo unspecified)	0	0	0	0	22µM	0
CC(=O)c1cccc(NC(=O)Cc2cccs2)c1	0	0	0	0	0	-
O=C(NC1CCCCC1)c1ccc(COCC(F)(F)F)o1	0	0	0	0	0	-
Cc1cc2cc(CN3C(=O)c4ccccc4C3=O)ccc2n1C	0	0	0	0	?	0
CC(=O)c1ccc(NC(=O)CSc2nnc3ccc(-c4ccc(F)cc4)nn23)cc1	0	-	-	-	-	-
O=C1c2ccccc2C(=O)N1Cc1ccc2c(c1)OCO2	0	0	0	0	0	-
Cc1ccc(-c2noc(C(C)NS(=O)(=O)c3ccc(C)cc3)n2)cc1 (stereo unspecified)	0	-	-	-	-	-
O=C(N/N=C/c1cccnc1)c1cc(-c2ccccc2)nc2ccccc12	0	0	0	0	0	-
Cc1cccc(Nc2nnc(SC/C(O)=C(\C#N)c3nc4ccccc4[nH]3)s2)c1	0	0	0	0	13µM	0
CCC1=NN2C(=N)/C(=C\c3cccn3-c3c(C)cccc3C)C(=O)N=C2S1	?	0	0	0	-	-
CCS(=O)(=O)c1ccccc1C(=O)N1CCN(c2nc3ccccc3s2)CC1	0	-	-	-	-	-
NS(=O)(=O)c1cc2c(cc1Cl)=NC(CCC(=O)O)=NS=2(=O)O	-	-	-	-	0	-
Cc1ccc(C)c(N2CCN(C(=O)C3CCN(S(=O)(=O)c4cccc5nsnc45)CC3)CC2)c1	0	0	0	0	?	0	PR8 titer=0
COc1cccc(NC(=O)C(Sc2nnc(-c3ccncc3)n2-c2ccc(Cl)cc2)c2ccccc2)c1 (stereo unspecified)	0	0	0	0	14.1µM	0
CSc1nc2ccccc2cc1/C=C(\C#N)c1ccccc1	0	0	0	0	2µM	0
Cc1ccc(-c2csc(N)n2)s1	?	0	22.6	0	?	0
C=CC[C@@H](CC(=O)N[C@H](CO)Cc1ccccc1)C(=O)NC[C@H](OC(=O)[C@@H](CC=C)Cc1ccc(F)cc1)c1ccccc1	-	-	-	0	-	-
Cc1ccc(C)c(CN2CCCN(Cc3cc(C)ccc3C)S2(=O)=O)c1	0	0	0	0	0	-
COc1cc(Cl)cc(C(c2c(C(=O)O)[nH]c3ccccc23)c2c(C(=O)O)[nH]c3ccccc23)c1O	0	0	0	0	2.51µM	0
Cc1nc2ccc(S(=O)(=O)Nc3cccc(-c4nc5cccnc5s4)c3)cc2s1	0	0	0	0	11.2µM	0
CC1=C(C(=O)Nc2ccc(F)c(F)c2)C(c2cccs2)NC(=S)N1 (stereo unspecified)	0	0	0	0	0	-
COc1cccc(N(C(=O)Cn2nnc(-c3ccc(C)cc3)n2)C(C(=O)NC(C)(C)C)c2c[nH]c3ccccc23)c1 (stereo unspecified)	0	0	0	0	?	0
CC(NC(=O)c1ccc(S(=O)(=O)NCc2ccco2)cc1)c1ccc(F)cc1 (stereo unspecified)	0	-	-	0	-	-
Cc1cc(-c2ccc(NC(=O)[C@@H]3CCCC[C@@H]3C(=O)O)c(C)c2)ccc1NC(=O)[C@@H]1CCCC[C@@H]1C(=O)O	0	0	0	0	4µM	?
SMILES	AmpC detergent	Shiga toxin inh	Cycloheximide cs	AmpC no deterg	NS1 inh	NS1 inh valid	others
C/C(CC/C(C)=N/O)=N/O	-	-	-	-	0	-
COc1cc(OC)cc(-c2nnc3n2N=C(c2c(OC)cccc2OC)CS3)c1	-	0	0	-	-	-
Cc1ccc(NC(=O)Cn2nnc(-c3nc(-c4ccc(Cl)cc4)no3)c2N)cc1C	0	-	-	-	-	-
CCc1c(C)sc(NC(=O)C2CC(c3c(F)cccc3Cl)=NO2)c1C#N (stereo unspecified)	0	0	0	0	0	-
Cc1cc2cc(NC(=O)c3ccco3)ccc2[nH]1	0	137	61	0	2.5µM	?
Cc1ccc(NC(=O)CSc2nc3c(oc4ccccc43)c(=O)n2Cc2ccco2)cc1F	0	-	-	-	-	-
N#CCSCC(=O)Nc1ccc(F)cc1	?	0	0	0	14.1µM	0
CCOc1ccc2c(=O)c(Oc3ccccc3OCC)coc2c1	0	0	0	0	0	-
O=C1CC(c2ccco2)CC(O)=C1C=NCC1CCNCC1 (stereo unspecified)	0	0	0	0	10µM	0
CCc1ccc(Nc2nnc(SCC(=O)Nc3cccc(S(=O)(=O)NC4=NCCCCC4)c3)s2)cc1	?	+	49	0	11µM	0
CCCC1(c2ccccc2)NC(=O)N(CC(=O)c2[nH]c(C)c(C(=O)OCC)c2C)C1=O (stereo unspecified)	0	0	0	0	?	0	PR8 titer=6.7
C=C(C)CN(CC)C(=O)CSc1ccc(S(=O)(=O)N2CCN(C)CC2)cn1	?	-	-	0	-	-
O=C1CCC(C(=O)N2CCCCCC2)CN1CCc1ccc(Cl)cc1 (stereo unspecified)	0	0	0	0	2µM	0
CCCCOc1c(Br)cc(/C=C2\N=C(C)OC2=O)cc1OCC	0	0	0	0	3.5µM	0
O=C(COc1ccc(F)cc1Cl)Nc1cc(S(=O)(=O)N2CCOCC2)ccc1N1CCCCC1	0	0	0	0	3.5µM	0
CCOc1ccc(OCC)c(NS(=O)(=O)c2cccc3nsnc23)c1	0	0	0	0	?	0
O=C1C2CCCN2C(c2cccnc2)N1c1cccc(Cl)c1 (stereo unspecified)	?	0	0	0	3.55µM	0
O=C(O)c1cc(Cl)c2c(c1)[C@@H]1C=CC[C@@H]1[C@H](c1ccc(S(=O)(=O)N3CCOCC3)cc1)N2	0	0	0	0	14µM	0
Cc1nc2ccc(NC(=O)c3ccc(S(=O)(=O)N(C)C)cc3)cc2s1	0	0	0	0	-	-
CCOc1ccccc1Oc1coc2cc(O)ccc2c1=O	0	0	0	0	0	-
COC(=O)CC1Oc2ccccc2-n2cc(-c3ccc(F)cc3)nc21 (stereo unspecified)	0	-	-	-	-	-
O=C(Nc1ncc(Cc2cccc(C(F)(F)F)c2)s1)c1ccc(-c2cccc([N+](=O)[O-])c2)o1	0	0	0	?	0	-
COc1ccc(-c2[nH]c3ccccc3c2SCCNC(=O)c2cc3ccccc3oc2=O)cc1	0	0	0	0	10µM	0
CCc1nnc(NC(=O)c2ncc(Cl)c(Cl)c2Cl)s1	0	0	0	0	0	-
CCc1ccc(-n2nc(C)c3c(C)cc(=O)n(CC(=O)Nc4ccc(C(C)=O)cc4)c32)cc1	0	-	-	-	-	-
